{"source": "PubChem BioAssay (EPA / NIEHS)", "note": "Active and inactive are the calls of the source. The calls were made as follows: active = hit-call score of the fitted dose curve at least 0.9, where 1 is the maximum; inactive = score below 0.9."}
{"assay": "Tanguay_ZF_120hpf_BRN: Oregon State University Tanguay Lab 120 Hour Post-fertilization zebrafish Assay for Brain Region Malformation (AID 2284402)", "description": "Tanguay_ZF_120hpf is a whole embryo, multiplexed endpoint assay using zebrafish larvae exposed for 120 hours post fertilization on a 96-well plate.Tanguay_ZF_120hpf_BRN is one of one assay component(s) measured or calculated from the Tanguay_ZF_120hpf assay. It is designed to make measurements of zebrafish development as detected with brightfield microscopy of developing zebrafish embryos.Data from the assay component Tanguay_ZF_120hpf_BRN was analyzed into 1 assay endpoints. This assay endpoint, Tanguay_ZF_120hpf_BRN, was analyzed in the positive analysis fitting direction relative to DMSO as the negative control and baseline of activity. Using a type of morphology reporter, gain-of-signal activity can be used to understand changes in developmentals as they relate to the whole embryo. To generalize the intended target to other relatable targets, this assay endpoint is annotated to the zebrafish development intended target family, where the subfamily is brain morphogenesis.\nZebrafish husbandry: Tropical 5D wild-type adult zebrafish were housed in at an approximate density of 1000 per 100 gallon tank at the Sinnhuber Aquatic Research Laboratory, Oregon State University, Corvallis, OR. Each tank was kept at standard laboratory conditions of 28C on a 14-h light/10-h dark photoperiod in fish water consisting of reverse osmosis water supplemented with a commercially available salt (Instant Ocean). Spawning funnels were placed into the tanks the night prior, and embryos were collected and staged. To increase bioavailability, the chorion was enzymatically removed using pronase (63.6mg/ml, >/= 3.5U/mg, Sigma-Aldrich: P5147) at 4 hours post fertilization (hpf) using a custom automated dechorionator.Chemical exposures: Six hpf dechorionated embryos were placed 1 embryo per well in a 96-well plate prefilled with 90 ul of EM using automated embryo placement systems (AEPS). Ten microliters of each row of dilution plate 2 was added to 2 exposure plates. The final DMSO concentration used was 0.64% (vol/vol). Thirty-two embryos were also exposed to 5uM trimethyltin chloride (positive control). Plates were sealed to prevent evaporation and foil covered to reduce light exposure and kept in a 28C incubator. Embryos were statically exposed until 120 hpf. At 24 hpf, embryos were assessed for photomotor response using a custom photomotor response analysis tool (PRAT) and for developmental toxicity endpoints (MO24: mortality at 24 hpf, DP: developmental progression, SM: spontaneous movement, and NC: notochord distortion). At 120 hpf, locomotor activity was measured using Viewpoint Zebralab and assessed for 13 endpoints. Zebrafish acquisition and analysis program (ZAAP), a custom program designed to inventory, acquire, and manage zebrafish data, was used to collect developmental endpoints as either present or absent (i.e., binary responses were recorded). If mortality occurred for an embryo (at either 24 or 120 hpf), the non-mortality endpoints were not measured."}
{"smiles": "C=CC(=O)OCC(F)(F)C(F)(F)C(F)(F)C(F)(F)C(F)(F)C(F)(F)C(F)(F)F", "outcome": "inactive"}
{"smiles": "OCC(F)(F)C(F)(F)C(F)(F)F", "outcome": "inactive"}
{"smiles": "C=C(C)C(=O)OCCC(F)(F)C(F)(F)C(F)(F)C(F)(F)C(F)(C(F)(F)F)C(F)(F)F", "outcome": "inactive"}
{"smiles": "FC(F)(F)C(F)(F)C(F)(F)C(F)(F)C(F)(F)CCI", "outcome": "inactive"}
{"smiles": "O=C(O)C(F)(F)C(F)(F)C(F)(F)C(F)(F)C(F)(F)C(F)(F)C(F)(F)C(F)(F)C(F)(F)C(F)(F)C(F)(F)C(F)(F)F", "outcome": "inactive"}
{"smiles": "O=S(=O)(OCC(F)F)C(F)(F)F", "outcome": "inactive"}
{"smiles": "OCC(F)(F)C(F)(F)C(F)(F)C(F)(F)C(F)(F)C(F)F", "outcome": "inactive"}
{"smiles": "OCCCC(F)(F)C(F)(F)C(F)(F)C(F)(F)C(F)(F)C(F)(F)C(F)(F)F", "outcome": "inactive"}
{"smiles": "C=CC(F)(F)C(F)(F)C(F)(F)C(F)(F)C(F)(F)C(F)(F)C(F)(F)C(F)(F)C=C", "outcome": "inactive"}
{"smiles": "FC(F)(F)C(F)(F)C(F)(F)C(F)(F)CCI", "outcome": "inactive"}
{"smiles": "CCCCCCCCC(F)(F)C(F)(F)C(F)(F)C(F)(F)C(F)(F)C(F)(F)F", "outcome": "inactive"}
{"smiles": "Cc1ccc(S(=O)(=O)OCC(F)(F)C(F)(F)C(F)(F)C(F)(F)C(F)(F)C(F)F)cc1", "outcome": "inactive"}
{"smiles": "O=S(=O)(OCCOC(F)(F)F)C(F)(F)F", "outcome": "inactive"}
{"smiles": "CCO[Si](CCC(F)(F)C(F)(F)C(F)(F)C(F)(F)C(F)(F)C(F)(F)F)(OCC)OCC", "outcome": "inactive"}
{"smiles": "OCCCC(F)(F)C(F)(F)C(F)(F)F", "outcome": "inactive"}
{"smiles": "FC(F)(F)C(F)(F)C(F)(F)CI", "outcome": "inactive"}
{"smiles": "C=C(C)C(=O)OCC(F)(F)C(F)(F)C(F)(F)F", "outcome": "inactive"}
{"smiles": "NC(=O)C(F)(F)C(F)(F)C(F)(F)C(F)(F)F", "outcome": "inactive"}
{"smiles": "FC(F)(F)C(F)(F)C(F)(F)N(C(F)(F)C(F)(F)C(F)(F)F)C(F)(F)C(F)(F)C(F)(F)F", "outcome": "inactive"}
{"smiles": "O=C(O)C(F)(F)C(F)(F)F", "outcome": "inactive"}
{"smiles": "O=C(O)C(F)(OC(F)(F)C(F)(OC(F)(F)C(F)(OC(F)(F)C(F)(F)C(F)(F)F)C(F)(F)F)C(F)(F)F)C(F)(F)F", "note": "(stereo not given)", "outcome": "inactive"}
{"smiles": "O=C(O)C(F)(F)C(F)(F)C(F)(F)C(F)(F)C(F)(F)C(F)(F)C(F)(F)C(F)(F)C(F)(F)C(F)(F)C(F)(F)C(F)(F)C(F)(F)F", "outcome": "inactive"}
{"smiles": "FC(F)(F)C(F)(F)CNCC(F)(F)C(F)(F)F", "outcome": "inactive"}
{"smiles": "O=C(O)C(F)(F)C(F)(F)C(F)(F)C(F)(F)C(F)(F)C(F)(F)C(F)(F)C(F)(F)C(F)(F)C(F)F", "outcome": "inactive"}
{"smiles": "O=C(O)C(F)(OC(F)(F)C(F)(OC(F)(F)C(F)(F)C(F)(F)F)C(F)(F)F)C(F)(F)F", "note": "(stereo not given)", "outcome": "inactive"}
{"smiles": "OCC(F)(F)C(F)(F)C(F)(F)C(F)F", "outcome": "inactive"}
{"smiles": "C=CC(=O)OCC(F)(F)C(F)(F)C(F)(F)C(F)(F)COC(=O)C=C", "outcome": "inactive"}
{"smiles": "O=C(O)C(F)(F)C(F)(F)C(F)(F)C(F)(F)C(F)(F)C(F)(F)C(F)(F)C(F)(F)Cl", "AC50": "47.7 µM (active)"}
{"smiles": "O=S(=O)(O)C(F)(F)C(F)(F)C(F)(F)C(F)(F)C(F)(F)C(F)(F)C(F)(F)F", "AC50": "52.4 µM (active)"}
{"smiles": "FC(F)(F)C(F)(F)C(F)(F)C(F)(F)C(F)(F)C(F)(F)CC1CO1", "note": "(stereo not given)", "outcome": "inactive"}
{"smiles": "O=C(CC(=O)C(F)(F)C(F)(F)F)C(F)(F)F", "outcome": "inactive"}
{"smiles": "O=C(O)C(F)(F)C(F)(F)C(F)F", "outcome": "inactive"}
{"smiles": "N=C(N)C(F)(F)C(F)(F)C(F)(F)C(F)(F)C(F)(F)C(F)(F)C(F)(F)F", "outcome": "inactive"}
{"smiles": "FC(F)(F)C(F)(F)C(F)(F)C(F)(F)C(F)(F)C(F)(F)C(F)(F)C(F)(F)F", "outcome": "inactive"}
{"smiles": "FC(F)(F)C(F)(F)C(F)(F)C(F)(F)C(F)(F)C(F)(F)C(F)(F)C(F)(F)CCS", "outcome": "inactive"}
{"smiles": "OCC(F)(F)C(F)(F)C(F)(F)C(F)(F)C(F)(F)C(F)(F)F", "outcome": "inactive"}
{"smiles": "FC(F)(F)C(F)(F)C(F)(F)C(F)(F)C(F)(F)C(F)(F)C(F)(F)I", "outcome": "inactive"}
{"smiles": "O=C(O)C(F)(F)C(F)(F)C(F)(F)F", "outcome": "inactive"}
{"smiles": "C=C(C)C(=O)OCC(F)(F)C(F)(F)C(F)(F)C(F)(F)C(F)(F)C(F)(F)C(F)(F)F", "outcome": "inactive"}
{"smiles": "C=CC(F)(F)C(F)(F)C(F)(F)C(F)(F)C(F)(F)C(F)(F)C(F)(F)C(F)(F)F", "outcome": "inactive"}
